The source of these data is PubChem BioAssay (Tox21).

Results filed as inconclusive are left out. Calls of active or inactive are those of the source. Unless noted, the call rests on the fitted dose curve.

The nature of assay [1]: Nuclear factor erythroid 2-related factor 2/antioxidant responsive element (Nrf2/ARE) small molecule agonists: qHTS cell viability counter screen in human keratinocytes (AID 1919968; active means well fitted curve in the direction sought with a large enough effect in the repeat runs; an effect the other way counts as inactive or inconclusive; further: nearly all actives have a fitted effect of over 55% in size; further: potency means the concentration at half of the fitted maximal effect). The gist of the method: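 Cells of the KeratinoSens line were plated at 1,500 per well and left for 5 h before compound transfer from DMSO stocks. After a 23 h incubation (37 C, 5% CO2), CellTiter-Fluor was added. Signal was taken as fluorescence intensity 1 h later.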

Assay [2] is described as follows: Nuclear factor erythroid 2-related factor 2/antioxidant responsive element (Nrf2/ARE) small molecule agonists: luciferase reporter gene qHTS assay in human keratinocytes (AID 1919969; further: nearly all actives have a fitted effect of over 35% in size). (In general: Reporter assays use an easily measured gene product as a stand-in for the process of interest.)
The target in assay [3] is Gonadotropin-releasing hormone receptor (Homo sapiens) (UniProt P30968). As to the kind of experiment: Human gonadotropin-releasing hormone receptor (GnRHR) small molecule agonists, calcium flux assay in GnRHR-HEK293 cells (AID 1920063). Further: nearly all actives have a fitted effect of over 35% in size. The gist of the method: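 Compounds dissolved in DMSO are pin-transferred onto dye-loaded GnRHR-HEK293 cells, which were seeded 18 h before at 37 C/5% CO2. Calcium signal is read as fluorescence intensity at 1 s intervals for 3 min.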
In general terms: A change in cytosolic calcium serves as a functional read-out for many receptors and channels.

For assay [4], the target named is KiSS-1 receptor (Homo sapiens) (UniProt Q969F8). As to the kind of experiment: Human kisspeptin (KISS1R) small molecule agonists, calcium flux assay in KISS1R-HEK293 cells (AID 1920064; active means well fitted curve in the direction sought with a large enough effect in the repeat runs; an effect the other way counts as inactive or inconclusive). The gist of the method: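 Cell line: HEK293, stable human KISS1R. Dye loading 1 h at 37 C after 18 h culture. Read: kinetic fluorescence, 480/540 nm, 3 min at 1 s intervals.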
Assay [5] can be described thus: G protein-coupled receptor (GPCR) small molecule agonists, calcium flux assay: HEK293 wild type cell line counter screen (AID 1920065). The gist of the method: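 Tox21 10K compounds, 15 concentrations each in triplicate, pin-transferred in DMSO onto dye-loaded cells; kinetic read at 480/540 nm for 3 min, 1 s intervals.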
Assay [6] in a line: p53 small molecule agonists, cell-based qHTS assay with human liver microsomes (AID 1963577). The gist of the method:
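Fluorescence of the beta-lactamase reporter in p53RE-bla cells, detected with LiveBLAzer substrate (2 h, room temperature, dark), served as the read-out after 16 h compound exposure at 37 C with human liver microsomes and NADPH, each 0.5 mg/mL final.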

A short description of assay [7]: p53 small molecule agonists, cell-based qHTS assay with rat liver microsomes (AID 1963578). The gist of the method: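 Cells carrying a p53 response element–beta-lactamase reporter were plated and rested 5 h, then dosed with compound in DMSO plus rat liver microsomes and NADPH, each at 0.5 mg/mL final. After 16 h at 37 C, LiveBLAzer substrate was added for 2 h.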
A general note: qHTS replaces the single test concentration by a dilution series.

A short description of assay [8]: p53 small molecule agonists, cell-based qHTS assay with human liver microsomes: qHTS cell viability counter screen (AID 1963579). Further: nearly all actives have a fitted effect of over 45% in size. The gist of the method: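 Cytotoxicity counter screen: p53RE-bla, 4,000 cells/well; 5 h settle, 37 C/5% CO2; cpd + HLM 0.5 mg/mL + NADPH 0.5 mg/mL (final); 16 h, 37 C; CellTiter-Glo, 30 min RT, luminescence.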
The nature of assay [9]: p53 small molecule agonists, cell-based qHTS assay with rat liver microsomes: qHTS cell viability counter screen (AID 1963580). Further: nearly all actives have a fitted effect of over 45% in size. The gist of the method:
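Rat liver microsome (0.5 mg/mL final) and NADPH (0.5 mg/mL final) co-incubation with compounds for 16 h at 37 C on HCT-116 p53RE-bla cells; cytotoxicity taken from intracellular ATP luminescence.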

The nature of assay [10]: p53 small molecule agonists, cell-based qHTS assay (AID 1963582; active means well fitted activation curve with a large enough effect in the signal ratio in the repeat runs, not every such curve was filed as active; the % refers to the signal ratio). The gist of the method: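 16 h compound exposure (37 C) of p53 response element–bla cells, preceded by 5 h recovery at 37 C/5% CO2; read-out via LiveBLAzer B/G FRET substrate, 2 h RT, fluorescence intensity.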
Assay [11] deals with Beta-2 adrenergic receptor (Homo sapiens) (UniProt P07550). As to the kind of experiment: Adrenergic beta2 receptor (ADRB2) small molecule antagonists, cell-based qHTS assay (AID 1963592). Further: series mostly up to about 92 µM; nearly all actives have a fitted effect of over 50% in size. The gist of the method: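 Assay format: CHO-ADRB2 cells, 18-20hr seeding at 37C/5% CO2, then compound plus 1nM isoproterenol agonist mix for 0.5hr RT. Homogeneous time-resolved fluorescence cAMP detection after 1hr, expressed as 665/615 nm ratio.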

In assay [12] the target is D(2) dopamine receptor (Homo sapiens) (UniProt P14416). As to the kind of experiment: Dopamine D2 receptor (DRD2) small molecule antagonists, cell-based qHTS assay (AID 1963595; active means well fitted inhibition curve with a large enough effect in the signal ratio in the repeat runs, with a control signal flat; the % refers to the signal ratio; further: potency means the concentration at half of the fitted maximal effect). The gist of the method: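 HEK293 cells stably expressing DRD2, preincubated with 0.1 mM Ro20-1724 and compounds 10 min, were stimulated with 200 nM NKH477 plus 12 nM quinpirole for 30 min at room temperature; cAMP measured by HTRF (665/620 nm).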

Assay [13] has as its target 5-hydroxytryptamine receptor 2A (Homo sapiens) (UniProt P28223). As to the kind of experiment: 5-hydroxytryptamine receptor 2A (HTR2A) small molecule antagonists, cell-based qHTS assay (AID 1963586). Further: nearly all actives have a fitted effect of over 45% in size. The gist of the method:
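CHO cells stably expressing human HTR2A were plated for 18 h at 37 C, then loaded with calcium dye for 1 h. Compounds were preincubated 5 min at room temperature before DOI (4 nM solution) was added. Kinetic fluorescence was read for 3 min.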

Assay [14] shares this target. In words: 5-hydroxytryptamine receptor 2A (HTR2A) small molecule agonists, cell-based qHTS assay (AID 1963587). Further: nearly all actives have a fitted effect of over 30% in size. The gist of the method:
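Kinetic calcium-flux fluorescence (2 min, 1 sec intervals) after compound addition in agonist mode. HTR2A-CHO cells were cultured 18 h, then dye-loaded 1 h at 37 C.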

The target in assay [15] is Muscarinic acetylcholine receptor M1 (Homo sapiens) (UniProt P11229). As to the kind of experiment: Cholinergic receptor muscarinic 1 (CHRM1) small molecule antagonists, cell-based qHTS assay (AID 1963588). Further: nearly all actives have a fitted effect of over 40% in size. The gist of the method:
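Compounds were tested at 15 concentrations in three independent runs. Dye-loaded CHRM1-CHO cells were exposed 5 min at room temperature before stimulation by acetylcholine added at 50nM. Intracellular calcium was read kinetically on FDSS for 3 min.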

The target is the same in assay [16]. As to the kind of experiment: Cholinergic receptor muscarinic 1 (CHRM1) small molecule agonists, cell-based qHTS assay (AID 1963589). Further: nearly all actives have a fitted effect of over 35% in size. The gist of the method: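 Homogeneous fluorescence calcium flux, agonist mode. Human M1-expressing CHO cells; compound dosed at 15 concentrations, three independent runs; signal sampled every 1 sec.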
Assay [17] can be described thus: cAMP Responsive Elements (CRE) small molecule agonists, cell-based qHTS assay (AID 1963590). The gist of the method: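 HEK 293T cells stably bearing CRE-bla were plated at 2,000 cells per well and rested 18 h. Compounds, positive controls or DMSO were added for 3 h at 37 C. LiveBLAzer B/G substrate was then loaded for 2 h at room temperature.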
Assay [18] can be described thus: cAMP Responsive Elements (CRE) small molecule antagonists, cell-based qHTS assay (AID 1963591; active means well fitted inhibition curve with a large enough effect in the signal ratio in the repeat runs, not every such curve was filed as active; the % refers to the signal ratio). The gist of the method: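 First, CRE-bla HEK293T cells settled 18 h at 37 C. Next, compound and 0.25 uM final NKH477 were applied for 3 h. Last, LiveBLAzer B/G substrate was loaded for 2 h at room temperature.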
Assay [19] deals with D(2) dopamine receptor (Homo sapiens) (UniProt P14416). In words: Dopamine D2 receptor (DRD2) small molecule agonists, cell-based qHTS assay (AID 1963594). Further: nearly all actives have a fitted effect of over 35% in size. The gist of the method: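 cAMP accumulation in DRD2-HEK293 cells measured by HTRF after 1 h detection; compounds added 10 min before NKH477 (200nM […]) forskolin-analogue stimulation, 30 min at room temperature, with Ro20-1724 present at 0.1 mM final.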

Chain of KiSS-1 receptor (Homo sapiens) (Q969F8 whole entry, looked up): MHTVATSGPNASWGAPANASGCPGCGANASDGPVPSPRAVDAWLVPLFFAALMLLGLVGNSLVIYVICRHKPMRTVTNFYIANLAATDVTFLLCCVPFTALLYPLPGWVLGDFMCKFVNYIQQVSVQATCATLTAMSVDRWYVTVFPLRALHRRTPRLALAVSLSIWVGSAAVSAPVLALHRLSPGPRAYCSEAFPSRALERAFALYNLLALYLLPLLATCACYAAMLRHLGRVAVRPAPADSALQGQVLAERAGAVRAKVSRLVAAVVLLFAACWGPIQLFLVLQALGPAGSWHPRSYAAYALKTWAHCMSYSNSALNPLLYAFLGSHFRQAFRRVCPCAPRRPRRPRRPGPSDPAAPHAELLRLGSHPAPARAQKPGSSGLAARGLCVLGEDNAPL
Chain of 5-hydroxytryptamine receptor 2A (Homo sapiens) (P28223 whole entry, looked up): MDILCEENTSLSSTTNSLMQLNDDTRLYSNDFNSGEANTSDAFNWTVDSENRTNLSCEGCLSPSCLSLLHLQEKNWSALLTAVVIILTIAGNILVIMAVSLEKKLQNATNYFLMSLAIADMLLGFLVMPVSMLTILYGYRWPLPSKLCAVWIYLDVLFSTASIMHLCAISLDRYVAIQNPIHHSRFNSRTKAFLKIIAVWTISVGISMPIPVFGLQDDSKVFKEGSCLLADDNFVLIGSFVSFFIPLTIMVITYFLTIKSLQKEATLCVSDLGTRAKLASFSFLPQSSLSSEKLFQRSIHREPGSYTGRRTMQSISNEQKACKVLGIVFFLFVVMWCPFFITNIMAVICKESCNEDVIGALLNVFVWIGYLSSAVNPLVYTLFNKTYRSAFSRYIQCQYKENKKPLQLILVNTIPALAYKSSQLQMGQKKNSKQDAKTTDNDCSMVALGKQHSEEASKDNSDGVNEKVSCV
Chain of Muscarinic acetylcholine receptor M1 (Homo sapiens) (P11229 whole entry, looked up): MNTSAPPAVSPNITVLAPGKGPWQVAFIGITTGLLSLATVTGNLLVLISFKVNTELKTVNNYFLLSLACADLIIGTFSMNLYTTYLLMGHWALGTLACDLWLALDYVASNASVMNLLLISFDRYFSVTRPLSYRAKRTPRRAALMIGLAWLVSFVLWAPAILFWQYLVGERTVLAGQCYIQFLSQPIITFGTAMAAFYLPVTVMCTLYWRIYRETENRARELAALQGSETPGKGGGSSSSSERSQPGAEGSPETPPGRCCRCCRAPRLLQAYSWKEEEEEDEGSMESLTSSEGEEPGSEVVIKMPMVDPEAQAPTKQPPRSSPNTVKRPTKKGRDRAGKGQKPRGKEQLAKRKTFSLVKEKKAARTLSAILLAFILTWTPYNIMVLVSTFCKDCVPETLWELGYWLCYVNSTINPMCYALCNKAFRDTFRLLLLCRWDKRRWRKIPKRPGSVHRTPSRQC
Chain of D(2) dopamine receptor (Homo sapiens) (P14416 whole entry, looked up): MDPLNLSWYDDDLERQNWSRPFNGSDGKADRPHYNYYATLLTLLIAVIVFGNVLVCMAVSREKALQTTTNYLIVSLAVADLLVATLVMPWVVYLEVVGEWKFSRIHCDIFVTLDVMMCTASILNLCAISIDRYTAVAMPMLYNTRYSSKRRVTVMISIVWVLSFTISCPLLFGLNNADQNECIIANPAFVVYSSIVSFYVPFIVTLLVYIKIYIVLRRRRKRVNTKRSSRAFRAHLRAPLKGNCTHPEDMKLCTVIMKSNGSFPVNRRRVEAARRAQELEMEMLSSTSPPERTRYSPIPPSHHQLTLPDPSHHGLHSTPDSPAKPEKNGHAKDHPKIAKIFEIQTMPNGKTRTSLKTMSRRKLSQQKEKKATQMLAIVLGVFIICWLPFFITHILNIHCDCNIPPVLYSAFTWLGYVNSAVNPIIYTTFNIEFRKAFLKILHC
Chain of Gonadotropin-releasing hormone receptor (Homo sapiens) (P30968 whole entry, looked up): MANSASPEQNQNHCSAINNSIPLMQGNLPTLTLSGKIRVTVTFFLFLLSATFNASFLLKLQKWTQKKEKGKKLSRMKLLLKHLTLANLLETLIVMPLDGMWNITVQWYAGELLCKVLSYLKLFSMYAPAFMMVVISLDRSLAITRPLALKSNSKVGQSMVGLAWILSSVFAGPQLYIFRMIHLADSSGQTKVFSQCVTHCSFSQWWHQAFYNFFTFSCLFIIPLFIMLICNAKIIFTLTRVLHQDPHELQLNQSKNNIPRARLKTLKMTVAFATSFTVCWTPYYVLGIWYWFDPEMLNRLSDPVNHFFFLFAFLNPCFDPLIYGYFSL
Chain of Beta-2 adrenergic receptor (Homo sapiens) (P07550 whole entry, looked up): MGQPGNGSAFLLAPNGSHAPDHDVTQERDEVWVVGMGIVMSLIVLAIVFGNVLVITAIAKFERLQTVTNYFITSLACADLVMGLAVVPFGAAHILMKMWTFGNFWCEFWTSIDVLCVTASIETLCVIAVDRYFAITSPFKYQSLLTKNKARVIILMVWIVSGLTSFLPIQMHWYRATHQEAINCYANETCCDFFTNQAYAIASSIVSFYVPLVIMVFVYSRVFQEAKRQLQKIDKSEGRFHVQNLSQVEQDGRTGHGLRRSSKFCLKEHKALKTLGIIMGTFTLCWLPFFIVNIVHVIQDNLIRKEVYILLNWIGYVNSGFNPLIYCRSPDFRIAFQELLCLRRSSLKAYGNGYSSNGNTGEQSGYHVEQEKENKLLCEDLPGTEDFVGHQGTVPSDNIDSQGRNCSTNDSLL

Consider `Clc1ccccc1C(c1ccccc1)(c1ccccc1)n1ccnc1`, for which the Potency in [1] is 30.6 µM (active); in assay [12], 61.1 µM (active). The Potency entry in assay [2], in assay [3], in [4], in [5], in assay [6] and in assay [7] was “inactive” in each case. The Potency entry in [8], in [9], in [10] and in assay [11] was “inactive” throughout.

With `Cn1ccnc1`, the Potency entry in [1], in [2], in [3], in assay [4], in assay [5] and in [6] was “inactive” throughout. The Potency result in [7], in assay [8], in assay [9], in [10], in [13] and in assay [14] was “inactive” throughout. Further, the Potency result in assay [15], in assay [16], in assay [17], in [18], in assay [19] and in [12] was “inactive” throughout.

Take `COc1cccc(OC)c1C(=O)O`: the Potency entry in assay [1], in assay [2], in [3], in assay [4], in assay [5] and in assay [6] was “inactive” throughout. Also, the Potency entry in assay [7], in assay [8], in assay [9], in [10], in assay [13] and in assay [14] was “inactive” in each case. Also, the Potency entry in assay [16], in assay [17], in [11], in assay [19] and in assay [12] was “inactive” each time.

With `Cc1ccc(Nc2ccc(O)c3c2C(=O)c2ccccc2C3=O)cc1`, the Potency result in assay [1], in assay [2], in assay [3], in [4], in assay [5] and in assay [6] was “inactive” throughout. Besides, the Potency result in assay [7], in [8], in assay [9], in [10], in assay [13] and in assay [14] was “inactive” in each case. Also, the Potency entry in [15], in [16], in assay [17], in [18], in [11] and in assay [19] was “inactive” each time. Besides, the Potency result in assay [12] is “inactive”.

For `CC/C=C\C#N`, the Potency entry in assay [1], in [2], in [3], in [4], in [5] and in assay [6] was “inactive” in each case. In addition, the Potency result in [7], in [8], in assay [9], in assay [10], in assay [13] and in assay [14] was “inactive” throughout. Also, the Potency result in assay [15], in assay [16], in assay [17], in assay [18], in assay [19] and in [12] was “inactive” each time.

Turning to `CC1(C)[C@@H]2CC[C@@]1(C)[C@H](O)C2`, the Potency entry in [1], in assay [2], in assay [3], in assay [4], in assay [5] and in assay [6] was “inactive” each time. Moreover, the Potency result in assay [7], in assay [8], in assay [9], in assay [10], in [13] and in [14] was “inactive” in each case. Also, the Potency result in assay [16], in [17], in assay [18], in assay [11], in assay [19] and in assay [12] was “inactive” in each case.

With `C1COCCO1`, the Potency entry in assay [1], in [2], in assay [3], in [4], in assay [5] and in [6] was “inactive” each time. Further, the Potency entry in assay [7], in assay [8], in [9], in assay [10], in [14] and in assay [15] was “inactive” each time. Also, the Potency entry in assay [16], in [17], in assay [18], in assay [19] and in assay [12] was “inactive” each time.
